Compound activity from PubChem.
Pf Dd2 inh: P. falciparum Dd2 growth inhibition. SYBR Green, 72 h; stronger effect = lower value. activity change, % at 10 µM. hit rate 2.3% among 94,000; in the data active = activity change below about -80%; inconclusive = no clear call, values can overlap the other calls
C diff growth: C. difficile growth inhibition. hit rate 0.25% among 86,000. growth activity, negative = inhibition, % at 16 µg/mL (by protocol). AID 1259249. Clostridium difficile clinical isolate growth, OD600, 24 h; stronger effect = lower value;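 active = mean growth activity at or below -80% and every replicate also at or below -80%; inconclusive = mean at or below -80% but some replicate above -80%; inactive = mean growth activity above -80%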
T cruzi growth-1: T. cruzi proliferation inhibition. T. cruzi beta-gal in NIH3T3, GalScreen luminescence, 90 h. inhibition, % at 8.34 µM. hit rate 5.9% among 77,000;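 active = mean inhibition above about 93%, with at least 55% of replicates each passing it, limit read from the data, passing the limit was not always enough; inconclusive = only one of those two conditions holds; inactive = neither condition holds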
T cruzi growth-2: inhibitors of T. cruzi proliferation; shares compounds with T cruzi growth-1; T. cruzi beta-gal in NIH3T3, GalScreen luminescence, 90 h; inhibition, % at 8.35 µM; hit rate 72% among 5,600; AID 651739;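 active = mean replicate inhibition above about 95% and at least 55% of replicates individually reaching it, limit read from the data; inconclusive = only one of the two criteria is met; inactive = neither criterion is met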
T cruzi growth-3: inhibitors of T. cruzi proliferation | shares compounds with T cruzi growth-1 | T. cruzi beta-gal in NIH3T3, GalScreen luminescence, 90 h | inhibition, % at 2.09 µM | hit rate 21% among 5,600 | AID 651740;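 active = mean inhibition above about 95%, with at least 55% of replicates also reaching it, limit read from the data; inconclusive = meets just one of the two conditions; inactive = meets neither condition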
NIH3T3 tox: kills mouse NIH/3T3 fibroblasts. cytotoxicity (signal decrease), % at 8.35 µM. NIH/3T3 viability, CellTiter-Glo ATP luminescence, 90 h. AID 651742. shares compounds with T cruzi growth-1. hit rate 14% among 5,600;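 active = mean signal decrease across replicates above about 35% based on untreated-well scatter, with enough replicates individually passing, limit read from the data; inconclusive = no rule stated though some were filed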
3T3 cytotox 2: cytotoxicity in mouse NIH/3T3 fibroblasts | shares compounds with T cruzi growth-1 | NIH/3T3 viability, CellTiter-Glo ATP luminescence, 90 h | inhibition, % at 24.9 µM | hit rate 56% among 5,600;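 active = mean loss of cell viability signal at or above a set limit, and enough replicates individually reaching it; inconclusive = meets only the mean limit or only the replicate share; inactive = meets neither condition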
Large screens that a line does not name were inactive (follow-up assays come after a bar, where shown). The list is not random: actives were taken first. Their share in the collection is about 6.7%.

C[C@H]1CN([C@@H](C)CO)C(=O)Cc2cc(NC(=O)Cc3cn(C)c4ccccc34)ccc2O[C@@H]1CN(C)Cc1ccc(-c2ccccc2)cc1	T cruzi growth-1 98.4 | T cruzi growth-2 103.3 | T cruzi growth-3 inactive | NIH3T3 tox inactive | 3T3 cytotox 2 inactive
COc1ccc(-c2ccc3c(c2)O[C@@H](CN(C)C(=O)Nc2ccccc2F)[C@H](C)CN([C@@H](C)CO)S3(=O)=O)cc1	none
CCC(=O)N[C@@H]1CC[C@H](CCn2cc(C3CC3)nn2)O[C@@H]1CO	none (no result: T cruzi growth-1)
Cc1ccc(S(=O)(=O)N(C)C[C@H]2OCCCC[C@@H](C)Oc3ccc(NS(=O)(=O)c4ccc(Cl)cc4)cc3C(=O)N([C@@H](C)CO)C[C@@H]2C)cc1	T cruzi growth-1 99 | T cruzi growth-2 98 | T cruzi growth-3 119 | NIH3T3 tox inactive | 3T3 cytotox 2 inactive
N#C[C@@H]1[C@@H](c2ccc(C#Cc3ccccc3F)cc2)[C@@H](CO)N1C(=O)C1CCC1	none
CCC(=O)N1CC[C@H]2[C@H](CO)Nc3ccc(-c4ccccc4)cc3[C@H]21	none
C[C@H](CO)N1C[C@H](C)[C@@H](CN(C)Cc2ccccc2F)Oc2cc(C#CCN(C)C)ccc2S1(=O)=O	T cruzi growth-1 105 | T cruzi growth-2 105 | T cruzi growth-3 inactive | NIH3T3 tox 55 | 3T3 cytotox 2 104
Cc1noc(C)c1S(=O)(=O)N(C)C[C@H]1OCCCC[C@@H](C)Oc2ccc(NC(=O)Nc3ccc(F)cc3)cc2C(=O)N([C@H](C)CO)C[C@@H]1C	none
C[C@H]1CN([C@@H](C)CO)S(=O)(=O)c2ccc(C#CC3CCCC3)cc2O[C@H]1CN(C)CC1CC1	T cruzi growth-1 inconclusive | T cruzi growth-2 inactive | T cruzi growth-3 inactive | NIH3T3 tox 48 | 3T3 cytotox 2 104
CCC(=O)Nc1ccc2c(c1)OC[C@@H](C)N(CC1CCOCC1)C[C@H](C)[C@H](OC)CN(C)C2=O	none (no result: C diff growth)
C[C@H](CO)N1C[C@H](C)[C@@H](CN(C)S(=O)(=O)c2ccccc2F)Oc2cc(-c3ccccc3)ccc2S1(=O)=O	none
C[C@@H]1CN([C@H](C)CO)C(=O)c2cccc(NC(=O)Nc3ccc(F)cc3)c2O[C@@H]1CN(C)S(C)(=O)=O	none
C[C@H](CO)N1C[C@H](C)[C@H](CN(C)Cc2cccc(C(F)(F)F)c2)Oc2ncc(-c3ccccc3)cc2C1=O	T cruzi growth-1 118.5 | T cruzi growth-2 98.8 | T cruzi growth-3 inactive | NIH3T3 tox inactive | 3T3 cytotox 2 inactive
C[C@@H]1CCCCO[C@H](CN(C)CC2CCCCC2)[C@H](C)CN([C@@H](C)CO)C(=O)c2cc(NS(C)(=O)=O)ccc2O1	none (no result: Pf Dd2 inh)
CC(C)NC(=O)N(C)C[C@H]1Oc2ccc(NC(=O)Nc3ccc(F)cc3)cc2CC(=O)N([C@@H](C)CO)C[C@@H]1C	none
CCC(=O)NC[C@H]1[C@H](c2ccc(C3=CCCC3)cc2)[C@H](CO)N1C(C)=O	none
CNC(=O)C[C@H]1CC[C@@H]2[C@@H](COc3ccc(NC(=O)Nc4cccc(F)c4)cc3C(=O)N2C)O1	none (no result: C diff growth)
O=C(N[C@@H]1CC[C@H](CCn2cc(-c3ccccc3F)nn2)O[C@@H]1CO)c1ccc2c(c1)OCO2	none (no result: C diff growth)
O=C(NCC1CC1)[C@H]1[C@H](CO)[C@H]2Cn3c(ccc(C4=CCCCC4)c3=O)[C@H]2N1Cc1ccccc1F	T cruzi growth-1 98.9 | T cruzi growth-2 inactive | T cruzi growth-3 inactive | NIH3T3 tox inactive | 3T3 cytotox 2 66.0
C[C@@H]1CN([C@@H](C)CO)C(=O)c2cccc(NC(=O)c3ccncc3)c2O[C@H]1CN(C)Cc1ccc(C(=O)O)cc1	none (no result: T cruzi growth-1)
Cc1ccc(S(=O)(=O)Nc2ccc3c(c2)C(=O)N([C@@H](C)CO)C[C@@H](C)[C@@H](CN(C)C(=O)Nc2ccc4c(c2)OCO4)OCCCC[C@H](C)O3)cc1	Pf Dd2 inh inconclusive (no result: T cruzi growth-1)
CN1c2ccc(-c3cccc(C#N)c3)cc2[C@H]2[C@H](CCN2S(=O)(=O)c2cccc(F)c2)[C@H]1CO	none
CC(C)(C)[S@@](=O)N1Cc2cc(C(=O)NC3CCC3)nc(-c3cccc(Br)c3)c2[C@H]1CCO	none (no result: T cruzi growth-1)
Cc1ccccc1-c1ccc([C@H]2[C@H]3CN(C(=O)Nc4ccc(F)cc4)CCCCN3[C@H]2CO)cc1	T cruzi growth-1 100.7 | T cruzi growth-2 111.2 | T cruzi growth-3 inactive | NIH3T3 tox inactive | 3T3 cytotox 2 75.6
C[C@@H]1CN([C@H](C)CO)S(=O)(=O)c2ccc(C#CC3CCCC3)cc2O[C@H]1CN(C)Cc1cncnc1	none (no result: C diff growth, T cruzi growth-1)
